These results are taken from the supplement of paper PMC10849652.

Of roughly 7,900 targets only a part is listed; those with a hit were picked by preference. About 0.6% of all pairs of compound and target were hits. A number with no mark means an inactive call.

Chain of UniProt O75822 (O75822 whole entry, looked up): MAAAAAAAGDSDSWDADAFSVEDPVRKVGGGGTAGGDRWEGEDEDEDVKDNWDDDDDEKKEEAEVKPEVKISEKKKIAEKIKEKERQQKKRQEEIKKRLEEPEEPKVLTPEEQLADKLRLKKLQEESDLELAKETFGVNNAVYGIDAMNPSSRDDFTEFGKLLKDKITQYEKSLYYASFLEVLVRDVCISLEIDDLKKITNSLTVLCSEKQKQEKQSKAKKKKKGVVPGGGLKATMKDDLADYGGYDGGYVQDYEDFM
Chain of UniProt Q04637 (Q04637 whole entry, looked up): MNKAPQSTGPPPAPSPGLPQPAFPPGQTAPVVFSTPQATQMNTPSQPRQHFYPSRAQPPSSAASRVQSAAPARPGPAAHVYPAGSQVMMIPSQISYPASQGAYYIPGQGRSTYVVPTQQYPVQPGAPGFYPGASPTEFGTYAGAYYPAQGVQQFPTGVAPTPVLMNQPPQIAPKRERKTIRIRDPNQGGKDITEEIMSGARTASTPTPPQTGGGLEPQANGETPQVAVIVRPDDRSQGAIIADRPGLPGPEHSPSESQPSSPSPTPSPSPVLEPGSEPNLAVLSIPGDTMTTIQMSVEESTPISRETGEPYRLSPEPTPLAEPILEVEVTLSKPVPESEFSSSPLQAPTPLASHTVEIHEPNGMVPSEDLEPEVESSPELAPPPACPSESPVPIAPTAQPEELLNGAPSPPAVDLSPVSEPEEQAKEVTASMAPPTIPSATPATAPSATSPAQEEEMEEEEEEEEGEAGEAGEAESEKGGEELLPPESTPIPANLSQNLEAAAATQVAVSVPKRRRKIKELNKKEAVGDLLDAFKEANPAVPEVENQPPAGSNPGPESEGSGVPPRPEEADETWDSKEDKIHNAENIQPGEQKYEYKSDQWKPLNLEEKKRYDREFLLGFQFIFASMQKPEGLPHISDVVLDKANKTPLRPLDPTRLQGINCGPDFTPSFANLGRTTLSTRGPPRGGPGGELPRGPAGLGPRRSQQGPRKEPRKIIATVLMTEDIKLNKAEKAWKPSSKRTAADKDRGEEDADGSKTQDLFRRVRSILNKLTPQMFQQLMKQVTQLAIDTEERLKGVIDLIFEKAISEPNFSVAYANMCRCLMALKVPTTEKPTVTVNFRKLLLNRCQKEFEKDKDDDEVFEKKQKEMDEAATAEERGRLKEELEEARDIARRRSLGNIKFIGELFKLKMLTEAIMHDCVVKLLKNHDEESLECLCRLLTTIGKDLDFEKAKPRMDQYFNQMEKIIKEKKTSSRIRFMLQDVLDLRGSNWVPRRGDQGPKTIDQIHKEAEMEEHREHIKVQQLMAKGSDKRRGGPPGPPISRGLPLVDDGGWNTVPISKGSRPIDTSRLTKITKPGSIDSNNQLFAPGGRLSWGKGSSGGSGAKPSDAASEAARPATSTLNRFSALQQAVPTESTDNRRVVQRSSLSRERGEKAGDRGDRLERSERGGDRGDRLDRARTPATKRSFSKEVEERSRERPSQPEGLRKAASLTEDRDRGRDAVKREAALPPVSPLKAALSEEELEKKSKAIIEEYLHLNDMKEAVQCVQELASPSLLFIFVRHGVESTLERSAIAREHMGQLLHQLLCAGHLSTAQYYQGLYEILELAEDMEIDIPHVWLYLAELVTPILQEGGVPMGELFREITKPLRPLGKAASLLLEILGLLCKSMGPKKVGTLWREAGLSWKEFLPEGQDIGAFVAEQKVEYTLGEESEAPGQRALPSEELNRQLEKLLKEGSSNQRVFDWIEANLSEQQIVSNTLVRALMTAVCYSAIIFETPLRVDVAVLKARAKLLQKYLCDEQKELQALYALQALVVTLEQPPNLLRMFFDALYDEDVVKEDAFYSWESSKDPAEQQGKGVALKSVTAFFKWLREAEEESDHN
Chain of UniProt Q9GZT9 (Q9GZT9 whole entry, looked up): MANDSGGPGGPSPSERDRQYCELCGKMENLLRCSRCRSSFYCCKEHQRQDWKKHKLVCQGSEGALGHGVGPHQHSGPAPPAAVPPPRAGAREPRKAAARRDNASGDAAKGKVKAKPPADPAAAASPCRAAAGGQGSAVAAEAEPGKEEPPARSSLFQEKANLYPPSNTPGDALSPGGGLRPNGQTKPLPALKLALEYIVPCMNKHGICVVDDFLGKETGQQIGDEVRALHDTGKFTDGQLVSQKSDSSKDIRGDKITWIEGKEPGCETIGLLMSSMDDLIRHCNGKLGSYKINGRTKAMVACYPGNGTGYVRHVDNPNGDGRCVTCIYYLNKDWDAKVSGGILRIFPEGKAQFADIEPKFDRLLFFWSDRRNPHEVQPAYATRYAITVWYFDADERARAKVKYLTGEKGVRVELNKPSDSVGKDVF
Chain of UniProt Q86UK5 (Q86UK5 whole entry, looked up): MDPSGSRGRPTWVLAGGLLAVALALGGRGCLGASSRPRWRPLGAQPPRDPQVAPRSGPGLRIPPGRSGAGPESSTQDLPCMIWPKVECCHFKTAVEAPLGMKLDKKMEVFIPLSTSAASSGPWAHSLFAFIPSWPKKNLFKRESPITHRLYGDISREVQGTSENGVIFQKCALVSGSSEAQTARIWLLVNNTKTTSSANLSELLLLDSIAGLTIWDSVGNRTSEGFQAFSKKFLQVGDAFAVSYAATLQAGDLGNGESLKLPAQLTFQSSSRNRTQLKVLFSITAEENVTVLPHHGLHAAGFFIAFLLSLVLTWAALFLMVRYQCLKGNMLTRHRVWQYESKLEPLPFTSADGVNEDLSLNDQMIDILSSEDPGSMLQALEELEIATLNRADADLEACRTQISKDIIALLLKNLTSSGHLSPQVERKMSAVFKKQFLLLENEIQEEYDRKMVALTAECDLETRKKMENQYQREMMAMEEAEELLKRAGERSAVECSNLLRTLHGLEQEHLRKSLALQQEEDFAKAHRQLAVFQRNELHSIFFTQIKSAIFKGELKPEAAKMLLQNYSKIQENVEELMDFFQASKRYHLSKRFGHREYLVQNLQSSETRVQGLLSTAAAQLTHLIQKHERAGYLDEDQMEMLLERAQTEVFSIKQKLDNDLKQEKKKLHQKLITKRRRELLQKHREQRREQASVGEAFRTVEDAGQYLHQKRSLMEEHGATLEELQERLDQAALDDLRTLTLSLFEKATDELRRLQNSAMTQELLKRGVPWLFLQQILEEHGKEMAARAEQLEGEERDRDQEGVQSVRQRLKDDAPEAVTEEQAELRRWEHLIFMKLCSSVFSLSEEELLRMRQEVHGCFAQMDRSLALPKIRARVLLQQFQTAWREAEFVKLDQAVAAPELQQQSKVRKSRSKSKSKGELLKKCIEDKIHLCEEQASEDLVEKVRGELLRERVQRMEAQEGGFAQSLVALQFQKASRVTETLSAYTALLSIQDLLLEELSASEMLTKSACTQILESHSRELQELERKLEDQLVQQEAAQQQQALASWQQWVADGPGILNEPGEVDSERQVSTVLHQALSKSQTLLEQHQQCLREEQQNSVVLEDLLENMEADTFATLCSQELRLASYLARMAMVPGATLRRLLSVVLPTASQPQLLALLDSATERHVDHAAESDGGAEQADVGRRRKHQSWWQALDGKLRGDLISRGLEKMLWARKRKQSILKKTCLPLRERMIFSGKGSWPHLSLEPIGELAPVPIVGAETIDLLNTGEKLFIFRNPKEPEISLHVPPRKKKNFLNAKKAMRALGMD
Chain of UniProt Q03468 (Q03468 whole entry, looked up): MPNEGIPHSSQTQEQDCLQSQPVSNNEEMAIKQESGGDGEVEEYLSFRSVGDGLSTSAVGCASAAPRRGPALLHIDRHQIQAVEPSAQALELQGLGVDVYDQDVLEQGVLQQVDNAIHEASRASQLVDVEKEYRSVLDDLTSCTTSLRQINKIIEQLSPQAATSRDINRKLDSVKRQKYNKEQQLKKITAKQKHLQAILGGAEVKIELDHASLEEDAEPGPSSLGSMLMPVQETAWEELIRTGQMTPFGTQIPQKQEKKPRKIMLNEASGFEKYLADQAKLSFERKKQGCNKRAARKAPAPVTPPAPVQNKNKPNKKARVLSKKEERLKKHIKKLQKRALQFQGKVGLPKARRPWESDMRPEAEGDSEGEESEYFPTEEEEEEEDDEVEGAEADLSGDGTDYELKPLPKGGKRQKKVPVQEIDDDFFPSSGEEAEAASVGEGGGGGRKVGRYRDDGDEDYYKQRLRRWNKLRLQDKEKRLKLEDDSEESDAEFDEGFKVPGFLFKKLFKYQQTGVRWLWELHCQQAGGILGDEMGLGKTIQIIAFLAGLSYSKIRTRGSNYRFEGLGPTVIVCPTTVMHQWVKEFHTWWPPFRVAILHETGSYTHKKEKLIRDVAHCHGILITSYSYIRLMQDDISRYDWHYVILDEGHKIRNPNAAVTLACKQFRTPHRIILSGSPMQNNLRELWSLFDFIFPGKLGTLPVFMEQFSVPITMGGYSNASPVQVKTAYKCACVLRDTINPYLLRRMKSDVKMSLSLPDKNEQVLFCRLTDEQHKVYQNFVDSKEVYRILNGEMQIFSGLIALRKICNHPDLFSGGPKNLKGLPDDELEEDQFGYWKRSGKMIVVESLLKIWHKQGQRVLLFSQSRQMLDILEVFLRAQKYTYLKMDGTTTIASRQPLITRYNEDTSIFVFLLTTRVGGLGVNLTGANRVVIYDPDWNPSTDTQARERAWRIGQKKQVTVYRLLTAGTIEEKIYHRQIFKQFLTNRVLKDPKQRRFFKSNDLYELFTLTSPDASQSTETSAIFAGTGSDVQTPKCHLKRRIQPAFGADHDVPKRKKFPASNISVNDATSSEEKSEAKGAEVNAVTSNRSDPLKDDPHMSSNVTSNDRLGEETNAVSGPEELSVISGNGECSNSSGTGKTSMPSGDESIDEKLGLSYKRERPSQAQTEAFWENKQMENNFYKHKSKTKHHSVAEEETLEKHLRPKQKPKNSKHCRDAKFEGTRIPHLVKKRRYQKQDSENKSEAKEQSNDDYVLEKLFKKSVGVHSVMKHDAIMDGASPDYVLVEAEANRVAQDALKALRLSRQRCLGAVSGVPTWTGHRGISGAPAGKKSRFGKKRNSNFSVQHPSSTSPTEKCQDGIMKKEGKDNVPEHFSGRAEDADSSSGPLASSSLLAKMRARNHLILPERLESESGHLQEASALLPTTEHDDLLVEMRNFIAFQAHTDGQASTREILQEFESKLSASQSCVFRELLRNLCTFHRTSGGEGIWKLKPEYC

Compound in the first experiment: CN1CCN(c2nc(C3=C(c4c[nH]c5ccccc45)C(=O)NC3=O)c3ccccc3n2)CC1 [sotrastaurin]
The experiment is described as follows: log2 fold change, soluble protein after heating vs DMSO (PISA); higher = thermal stabilisation; K562 cells, 10 uM, 30 min; active = over 0.2 and 3.5 SD of the protein, either way, in both replicates (recomputed). Put shortly:
(§1)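 Values are thermal stability changes relative to control samples and are taken from duplicates. They are stated as log2 fold changes. Before quantification by TMTpro 16plex LC-MS/MS with equalised channel sums, K562 cells at 2×10^6 cells/mL were treated with 10 μM compound for 30 min, heated in aliquots for 3 min across 48°C-58°C, pooled, extracted in PBS with 0.5% NP-40 at 4°C, and centrifuged at 21,000xg for 90 min to give the soluble supernatant.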
CYFIP1 (UniProt Q7L576): the log2 fold change is -0.026.

For the target ERCC6 (UniProt Q03468), the log2 fold change was 0.169.

Turning to DHX40 (UniProt Q8IX18), the log2 fold change is -0.025.

In the case of EEF1AKNMT (UniProt Q8N6R0), the log2 fold change was -0.174.

Take DHPS (UniProt P49366): the log2 fold change is 0.043.

Take DHRS1 (UniProt Q96LJ7): the log2 fold change is 0.153.

Consider CTSV (UniProt O60911), for which the log2 fold change is 0.195.

DHCR7 (UniProt Q9UBM7): the log2 fold change is -0.033.

With EIF4G1 isoform 8 (UniProt Q04637), the log2 fold change is -0.36.

In the case of FAM3A (UniProt P98173), the log2 fold change is 0.001.

In the case of CTNNB1 (UniProt P35222), the log2 fold change was 1.08 (active).

As to EIF3J (UniProt O75822), the log2 fold change was -0.028.

As for EVC2 (UniProt Q86UK5), the log2 fold change was 0.067.

In the case of EIF4E isoform 2 (UniProt P06730), the log2 fold change is 0.189.

For the target EGLN1 (UniProt Q9GZT9), the log2 fold change is -0.074.

EHD2 (UniProt Q9NZN4): the log2 fold change is 0.017.

Compound in a further experiment: CN1CC[C@H](c2c(O)cc(O)c3c(=O)cc(-c4ccccc4Cl)oc23)[C@H](O)C1 [alvocidib]
Described as above. The method in brief:
as §1
For the target DDB1 (UniProt Q16531), the log2 fold change is 0.004.

For DNM2 (UniProt P50570), the log2 fold change is -0.074.

Take ESS2 (UniProt Q96DF8): the log2 fold change was 0.113.

As for DCUN1D1 (UniProt Q96GG9), the log2 fold change was -0.067.

In the case of EXOC4 (UniProt Q96A65), the log2 fold change was -0.131.

On to EDC4 (UniProt Q6P2E9), for which the log2 fold change was -0.167.

As for DAB2 (UniProt P98082), the log2 fold change was -0.084.

Consider DHRS7B (UniProt Q6IAN0), for which the log2 fold change is -0.18.

Take F5 (UniProt P12259): the log2 fold change is 0.134.

As to DDX46 (UniProt Q7L014), the log2 fold change was -0.157.

For EXTL2 (UniProt Q9UBQ6), the log2 fold change was -0.122.

Regarding DYNC1LI2 (UniProt O43237), the log2 fold change is 0.258.

EFL1 (UniProt Q7Z2Z2): the log2 fold change is -0.038.

Regarding CUX1 isoform 3 (UniProt P39880), the log2 fold change was -0.02.

For the target FAM114A2 (UniProt Q9NRY5), the log2 fold change is -0.078.

Regarding CTSH (UniProt P09668), the log2 fold change was 0.038.

For DHX36 (UniProt Q9H2U1), the log2 fold change was 0.122.

As for DNAH11 (UniProt Q96DT5), the log2 fold change was 0.517.

In the case of DPH5 isoform 5 (UniProt Q9H2P9), the log2 fold change is -0.064.

Take DHCR24 (UniProt Q15392): the log2 fold change was 0.002.

Consider DHRS13 (UniProt Q6UX07), for which the log2 fold change is -0.139.

For CUX1 isoform 2 (UniProt Q13948), the log2 fold change is -0.07.

For DBNL isoform 3 (UniProt Q9UJU6), the log2 fold change is -0.07.

Consider CYFIP1 (UniProt Q7L576), for which the log2 fold change was -0.038.

For ERCC6 (UniProt Q03468), the log2 fold change is -0.04.

In the case of DHX40 (UniProt Q8IX18), the log2 fold change is -0.052.

As for EEF1AKNMT (UniProt Q8N6R0), the log2 fold change is -0.039.

Turning to DHPS (UniProt P49366), the log2 fold change was -0.013.

Consider DHRS1 (UniProt Q96LJ7), for which the log2 fold change is -0.018.

Regarding CTSV (UniProt O60911), the log2 fold change is 0.012.

Turning to DHCR7 (UniProt Q9UBM7), the log2 fold change was -0.042.

As for EIF4G1 isoform 8 (UniProt Q04637), the log2 fold change was 0.021.

Turning to FAM3A (UniProt P98173), the log2 fold change was -0.027.

As for CTNNB1 (UniProt P35222), the log2 fold change is 0.037.

With EIF3J (UniProt O75822), the log2 fold change was 0.006.

Take EVC2 (UniProt Q86UK5): the log2 fold change is 0.031.

Take EIF4E isoform 2 (UniProt P06730): the log2 fold change is -0.027.

For EGLN1 (UniProt Q9GZT9), the log2 fold change is -0.003.

Consider EHD2 (UniProt Q9NZN4), for which the log2 fold change was -0.017.

Compound in a further experiment: CN1CCc2c(c3ccccc3n2Cc2ccc(C(=O)NO)cc2)C1 [Tubastatin A]
The description is as above. The method in brief: as §1
Regarding DDB1 (UniProt Q16531), the log2 fold change was -0.025.

Consider DNM2 (UniProt P50570), for which the log2 fold change was 0.

ESS2 (UniProt Q96DF8): the log2 fold change was -0.055.

DCUN1D1 (UniProt Q96GG9): the log2 fold change was -0.009.

Regarding EXOC4 (UniProt Q96A65), the log2 fold change was 0.058.

In the case of EDC4 (UniProt Q6P2E9), the log2 fold change was 0.016.

Consider DAB2 (UniProt P98082), for which the log2 fold change is 0.139.

With DHRS7B (UniProt Q6IAN0), the log2 fold change was -0.019.

Consider F5 (UniProt P12259), for which the log2 fold change was -0.076.

Consider DDX46 (UniProt Q7L014), for which the log2 fold change was 0.101.

For the target EXTL2 (UniProt Q9UBQ6), the log2 fold change was -0.136.

For the target DYNC1LI2 (UniProt O43237), the log2 fold change is 0.033.

With EFL1 (UniProt Q7Z2Z2), the log2 fold change was -0.007.

As for CUX1 isoform 3 (UniProt P39880), the log2 fold change was 0.021.

For the target FAM114A2 (UniProt Q9NRY5), the log2 fold change was -0.019.

Consider CTSH (UniProt P09668), for which the log2 fold change is 0.017.

Consider DHX36 (UniProt Q9H2U1), for which the log2 fold change was 0.048.

Turning to DNAH11 (UniProt Q96DT5), the log2 fold change is -0.083.

As for DPH5 isoform 5 (UniProt Q9H2P9), the log2 fold change is -0.022.

For DHCR24 (UniProt Q15392), the log2 fold change is 0.338.

DHRS13 (UniProt Q6UX07): the log2 fold change was 0.105.

CUX1 isoform 2 (UniProt Q13948): the log2 fold change is 0.006.

For the target DBNL isoform 3 (UniProt Q9UJU6), the log2 fold change is 0.009.

With CYFIP1 (UniProt Q7L576), the log2 fold change was 0.006.

As to ERCC6 (UniProt Q03468), the log2 fold change is -0.093.

With DHX40 (UniProt Q8IX18), the log2 fold change is 0.053.

Turning to EEF1AKNMT (UniProt Q8N6R0), the log2 fold change was -0.004.

Regarding DHPS (UniProt P49366), the log2 fold change was 0.005.

As for DHRS1 (UniProt Q96LJ7), the log2 fold change was 0.022.

Consider CTSV (UniProt O60911), for which the log2 fold change was 0.016.

As to DHCR7 (UniProt Q9UBM7), the log2 fold change is 0.087.

With EIF4G1 isoform 8 (UniProt Q04637), the log2 fold change was 0.034.

On to FAM3A (UniProt P98173), for which the log2 fold change was 0.045.

With CTNNB1 (UniProt P35222), the log2 fold change is 0.148.

Consider EIF3J (UniProt O75822), for which the log2 fold change was -0.005.

Regarding EVC2 (UniProt Q86UK5), the log2 fold change is -0.033.

Consider EIF4E isoform 2 (UniProt P06730), for which the log2 fold change is -0.085.

Turning to EGLN1 (UniProt Q9GZT9), the log2 fold change is -0.296 (active).

As to EHD2 (UniProt Q9NZN4), the log2 fold change is 0.048.
